In the library only some 19% were active in any assay of this set; here they are far more common.
IL-1B inflam inh: inflammasome signaling inhibition, IL-1 beta readout. activity change, % at 57.5 µM. 4.7% of 360,000 active. THP-1 LPS/ATP IL-1B secretion, AlphaLISA, 16 h; hits give low values; in the data active = activity change below about -50%; inconclusive = mostly about -30% to -49%; note: % is set by controls: 0 for no effect and ±100 for the full control effect
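THP-1 cells pretreated 1 hr with compounds (up to 57.5 uM final), then stimulated with LPS (250 ng/mL final) plus ATP (1.25 mM final); secreted IL-1B measured by AlphaLISA after 16 hr, decreased signal indicating inhibition.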
TDP1 inh: blocks human tyrosyl-DNA phosphodiesterase 1 | 0.28% of 350,000 active | Q9NUW8 | Potency, µM (series often up to 130 µM), without a hit: at the top dose activity change, negative = inhibition, most hits filed as inhibitors | recombinant TDP1, AlphaScreen DNA substrate cleavage; note: potency is the fitted concentration of half-maximal effect; % is set by controls: 0 for no effect and ±100 for the full control effect; nearly all actives have a fitted effect of over 40% in size
Target sequence (Q9NUW8 whole entry, looked up): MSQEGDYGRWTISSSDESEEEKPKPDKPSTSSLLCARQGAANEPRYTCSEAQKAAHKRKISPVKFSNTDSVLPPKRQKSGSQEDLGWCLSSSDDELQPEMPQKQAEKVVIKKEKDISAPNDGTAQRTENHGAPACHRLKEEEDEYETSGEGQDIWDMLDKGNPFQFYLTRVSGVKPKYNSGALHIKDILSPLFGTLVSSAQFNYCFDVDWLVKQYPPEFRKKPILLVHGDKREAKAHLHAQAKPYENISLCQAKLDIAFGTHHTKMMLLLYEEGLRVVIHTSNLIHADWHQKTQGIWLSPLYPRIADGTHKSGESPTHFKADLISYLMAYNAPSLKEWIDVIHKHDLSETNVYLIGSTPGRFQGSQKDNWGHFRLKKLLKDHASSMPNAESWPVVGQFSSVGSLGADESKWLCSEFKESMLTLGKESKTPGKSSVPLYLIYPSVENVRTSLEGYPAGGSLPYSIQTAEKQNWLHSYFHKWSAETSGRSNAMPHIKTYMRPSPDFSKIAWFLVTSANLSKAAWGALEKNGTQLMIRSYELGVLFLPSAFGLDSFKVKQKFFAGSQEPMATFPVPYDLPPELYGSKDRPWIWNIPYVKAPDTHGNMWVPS
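Signal: AlphaScreen proximity between streptavidin donor and anti-FITC acceptor beads on intact substrate. Reaction: Tdp1 1 nM, substrate 15 nM final, 5 min RT after 15 min compound preincubation.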
DT40 TDP1 no CPT: qHTS for Inhibitors of human tyrosyl-DNA phosphodiesterase 1 (TDP1): qHTS in cells in absence of CPT; Potency, µM (titrated, usually from 46.2 µM), for inactives: top-dose activity change, negative = growth inhibition, hits mostly inhibitors; 15% of 420,000 active; AID 686978, 2013; DT40 Tdp1-/- hTDP1 cells, no CPT, ATP luminescence, 48 h; note: potency is the fitted concentration of half-maximal effect; % is set by controls: 0 for no effect and ±100 for the full control effect; nearly all actives have a fitted effect of over 55% in size
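No-CPT arm: Tdp1-/-;hTDP1 DT40 cells (400/well) plus compounds, incubated ≥48 hr at 37 °C. Readout CellTiter-Glo luminescence.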
TGFb inhibitor: inhibitors of TGF-b signaling | HepG2 CAGA-GFP TGF-b/SMAD3 reporter, GFP fluorescence, 18 h; TGF-beta stimulated, 500 pg/mL final | Potency, µM (highest dose often 46.1 µM), inactives show top-dose activity, negative = inhibition, hits mostly inhibitors | 1.2% of 410,000 active | AID 588855; note: potency is the fitted concentration of half-maximal effect; % is set by controls: 0 for no effect and ±100 for the full control effect; nearly all actives have a fitted effect of over 65% in size
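Read-out: total well GFP (ex488/em500-530) summed from mean per-cell fluorescence. Cells: HEPG2 CAGA-GFP, 1% FBS DMEM, 18 h at 37 degrees C with 500 pg/mL final TGF-beta. Unstimulated wells served as the full-inhibition control; stimulated DMSO wells = 0%.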
HepG2 viability: HepG2 cytotoxicity, counter-screen for TGF-b inhibitors; HepG2 CAGA-GFP viability, ATP luminescence, 18 h; Potency, µM (top dose mostly 46.1 µM), for the others: at the top dose activity change, negative = cytotoxicity, most hits filed as cytotoxic; 0.76% of 410,000 active; AID 588856; note: potency is the fitted concentration of half-maximal effect
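HepG2 CAGA-GFP cells (1000/well, DMEM with 1% FBS) received compound, then TGF-beta at 500 pg/mL final, and were incubated 18 hours at 37 degrees C. Viability was read by CellTiter-Glo luminescence. Media-only wells were set as complete cell-killing and DMSO as no toxicity.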
TDP1 cell CPT: DT40-hTDP1 cell growth loss with CPT; chicken DT40 Tdp1-/-;hTDP1 cells + 20 nM CPT, ATP luminescence, 48 h; Potency, µM (titrated, usually from 46.2 µM), for the others: at the highest dose activity change, negative = growth inhibition, actives largely listed as inhibitors; 12% of 420,000 active; note: potency is the fitted concentration of half-maximal effect; % is set by controls: 0 for no effect and ±100 for the full control effect; nearly all actives have a fitted effect of over 55% in size
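Chicken DT40 Tdp1-/- cells complemented with human TDP1, 400 cells/well, exposed to compounds plus 20 nM camptothecin for at least 48 h at 37 C; viability read as ATP content by CellTiter-Glo luminescence.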
An asterisk follows results filed as active; ? = inconclusive; . = no result given; [ ] = dose if it differs, or a comment. Unless noted, calls come from the whole dose curve; as a rule, active = well fitted curve in the direction sought with a large enough effect; inconclusive = small, poorly fitted or top-dose-only effect, or another doubt; inactive = no such curve, though single readings can be large; an effect the other way counts as inactive or inconclusive.

SMILES | IL-1B inflam inh | TDP1 inh | DT40 TDP1 no CPT | TGFb inhibitor | HepG2 viability | TDP1 cell CPT
O=C(CCC(=O)N1CCSc2ccccc21)NCc1cccc(Br)c1 | -9 | . | -21% | -19% | -14% | -29%
COc1ccc(CNCCc2ccc(Cl)cc2)cc1OCc1ccccc1 | -96* | -3% | 4.6µM* | ? | -92% | 6.5µM*
Cc1ccc(NC(=O)Cc2ccc(Cl)cc2)cc1S(=O)(=O)N1CCCCCC1 | ? | -3% | ? | ? | -25% | ?
CCOC(=O)C(CCc1ccccc1)NC(C)C(=O)N1Cc2ccccc2CC1C(=O)O (stereo not given) | . | 3%[56.1 µM] | . | . | . | .
O=C(COC(=O)Cc1ccc(-c2ccccc2)cc1)NCc1ccc(F)cc1 | -1 | 0% | ? | -16% | -14% | 6.5µM*
COc1ccc(CNC(=O)c2cc3c(s2)-c2c(C)cccc2OC3)cc1 | . | -9% | -6% | 0% | -47% | -8%
CCCNC(=O)C1CCC(Cn2c(=O)c3sccc3n(Cc3cccc(OC)c3)c2=O)CC1 (stereo not given) | . | 5% | -15% | 4% | 3% | -23%
COc1ccc(N2CCC(CNC(=S)Nc3cc(C)cc(C)c3)C2)cc1 (stereo not given) | -91* | 12% | 15µM* | ? | -46% | ?
O=C(COC(=O)CC1Sc2ccccc2NC1=O)NCc1ccccc1 (stereo not given) | 11 | -5% | -11% | 14% | 0% | -12%
CCOC(=O)c1[nH]nc(-c2c(O)cc(C)cc2O)c1-c1csc(C)n1 | 10 | -1% | 20% | 3% | -53% | -6%
O=C1C2C(c3ccccc3)CC=CC2C(c2cccc(Br)c2)N1Cc1ccccc1 (stereo not given) | . | 7% | . | ? | -16% | .
Cc1cc(C)c(C#N)c(Sc2nc(C)c([N+](=O)[O-])c(C)c2C#N)n1 | ? | . | 5.8µM* | ? | 13µM* | 3.7µM*
CC(c1ccccc1)n1cc2c(c1-c1ccccc1Br)c(=O)n(C)c(=O)n2C (stereo not given) | . | 5% | 18µM* | ? | -30% | 16µM*
CCC(CC)c1nnc(NC(=O)Cc2c[nH]c3ccccc23)s1 | 1 | . | 23µM* | ? | -33% | 26µM*
Cc1csc2nc(CCNS(=O)(=O)c3ccc(F)cc3)cn12 | . | 11% | 1% | -12% | 0% | -11%
COc1ccc(C2CC(=O)c3cc(-c4nc(-c5cccc([N+](=O)[O-])c5)cs4)c(=O)n(-c4ccccc4N)c3C2)cc1 (stereo not given) | . | 0% | -15% | -16% | 1% | -14%
COc1ccc(Cl)cc1-c1cc2c(c(OC)c1)OCCN(Cc1cccn1-c1nccs1)C2 | . | . | 0% | . | . | 0%[9.04 µM]
COc1ccc(NC(=O)C2(C)Cc3c(-c4cccc(NC(C)=O)c4)ccnc3O2)cn1 (stereo not given) | 91 | . | 1.5µM* | -6% | 10% | 0.73µM*
CCOC(=O)C(C)n1cnc2c(cnn2-c2ccc(Cl)cc2)c1=O (stereo not given) | 17 | 6% | 16µM* | 0% | -91% | ?
COc1cc2ccccc2cc1C(=O)Nc1ccc(Cl)cn1 | 10 | . | ? | 3% | -21% | -26%
Cc1ccsc1C(=O)Nc1nnc(-c2ccco2)o1 | 9 | 5% | -109% | ? | -17% | ?
Cc1ccc(CSCC(=O)Nc2cc(S(=O)(=O)N3CCOCC3)ccc2OC(C)C)cc1 | -6 | 1% | 23µM* | -40% | -14% | ?
O=C(Oc1cccc2cccnc12)c1ccc(N2C(=O)C3C4CCC(C4)C3C2=O)cc1 (stereo not given) | -95* | -4% | 1µM* | ? | -74% | 0.52µM*
CCCc1nc2oc3cc(OC)ccc3c(=O)c2c(=O)n1CCc1ccccc1 | -11 | 5% | 23µM* | 6% | 0% | 21µM*
